This passage reports inhibition results from PubChem BioAssay AID1259374 (The Scripps Research Institute Molecular Screening Center, 2018).

In all, about 650,000 compounds went through this assay and about 5,900 (0.91%) were called active. The full list was thinned out, with actives kept by preference. Values without a mark were called inactive. Rule as the data show it: active = inhibition above about 50%; inactive = the rest.

The target in this assay is Microphthalmia-associated transcription factor (Homo sapiens) (UniProt O75030). The assay can be described thus: MITF inhibitors, primary screen, biochemical, AlphaScreen, human (AID 1259374).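 Also: 0% = vehicle wells with protein.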 The note with it: AlphaScreen MITF homodimerization, bead proximity signal; at 2.6 µM; stronger effect = higher value. On the technique in general: Alpha assays give light when donor and acceptor beads are brought close together.
Chain of Microphthalmia-associated transcription factor (Homo sapiens) (O75030 whole entry, looked up): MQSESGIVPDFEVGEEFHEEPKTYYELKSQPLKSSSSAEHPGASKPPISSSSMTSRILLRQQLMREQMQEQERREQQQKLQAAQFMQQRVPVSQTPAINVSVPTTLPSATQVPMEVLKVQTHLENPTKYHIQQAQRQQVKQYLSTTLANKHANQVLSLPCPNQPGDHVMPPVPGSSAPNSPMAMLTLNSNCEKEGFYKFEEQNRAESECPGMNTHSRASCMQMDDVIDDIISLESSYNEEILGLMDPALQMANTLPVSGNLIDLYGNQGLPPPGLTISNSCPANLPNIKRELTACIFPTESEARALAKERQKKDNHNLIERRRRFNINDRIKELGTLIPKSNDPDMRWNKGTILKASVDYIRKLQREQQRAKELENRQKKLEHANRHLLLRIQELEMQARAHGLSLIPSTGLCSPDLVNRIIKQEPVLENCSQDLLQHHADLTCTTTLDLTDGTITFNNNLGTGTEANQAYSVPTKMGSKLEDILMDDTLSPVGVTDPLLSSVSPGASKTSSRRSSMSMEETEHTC
A word on the inhibition: it is the drop in the measured response relative to a control, in per cent. As to `O=C(Nc1ccc2nsnc2c1NC(=O)c1ccc2nsnc2c1)c1ccc2nsnc2c1`, the inhibition is 1.05%. Consider `CCCOc1cccc(C(=O)Nc2ccc3oc(-c4cccc5c(Br)cccc45)nc3c2)c1`, for which the inhibition is 3.22%. The same measure for `CCc1ccc(C(=O)CC(c2ccccc2)C2CCCCC2=O)cc1` (centres undefined): 2.82%. For `COc1cccc(OC)c1C(=O)Nc1ccc(Cl)cn1` the value was -14.5%; for `CC(C)N(CCNc1nc(N2CCCC2CO)nc2nc[nH]c12)C(C)C` (centres undefined), 5.38%. For `Brc1cccc(CN2CCN(Cc3cccnc3)CC2)c1` the value was 77.7% (active); for `CCOC(=O)C(CCOc1cccc(CC)c1)C(=O)OCC`, -23.7%.

Turning to `Fc1cccc(Cl)c1CSc1nnc2ncccn12`, the inhibition is -8.92%. The same measure for `CC1CN(CCOc2ccccc2[N+](=O)[O-])CC(C)O1` (centres undefined): 50.7% (active); for `Cc1cc(-c2ccc(S(=O)(=O)NC3CCC(C)CC3)cc2)on1` (centres undefined): 4.94%.

Consider `O=C(NCc1ccccc1)NC(=O)c1cccnc1`, for which the inhibition is 22.7%.

As to `CC(=O)N1CCN(Cc2ccc3c(c2)CN(C(=O)c2cccc(N(C)C)c2)CCO3)CC1`, the inhibition was 1.41%. For `Cc1ccccc1NC(=O)C(=O)N1CCCCC1` the value was -9.16%; for `O=C1OC(c2ccccc2Cl)=N/C1=C\c1ccccc1[N+](=O)[O-]`, -1.22%. For the compound `COc1ccc(CN2CCN(S(=O)(=O)c3cc(Br)c(Br)s3)CC2)c(OC)c1OC`, the inhibition was 19.2%. For `Cc1cc(S(=O)(=O)NC2CCCC2)ccc1-n1cnnn1` the value was -4.47%. The same measure for `CCS(=O)(=O)N1CCC(N2CCN(c3ccccc3)CC2)CC1`: 11.4%; for `Cc1ccc(CS(=O)(=O)CCC(=O)NCc2ccc(F)cc2)cc1`: 9.88%. For `COc1ccc2c(c1)CC(C(=O)Nc1ccc(-c3cn[nH]c3)cc1OCc1ccccc1)CO2` (centres undefined) the value was 62.3% (active).

For the compound `O=C(c1ccccc1)N1CCN(Cc2ccc(Cl)cc2)CC1`, the inhibition is 48.9%. For `Cc1nc(C(C)N(C)C(=O)Cn2cc(NC(=O)CCOc3ccccc3)cn2)c(C)s1` (centres undefined), the inhibition is -7.45%. The same measure for `Oc1c(C(c2cccnc2)N2CCOCC2)ccc2cccnc12` (centres undefined): 73.7% (active); for `COc1cc(/C=C/C(=O)OCC(N)=O)ccc1OCC#N`: 6.64%.

For `COc1ccccc1NC(=O)c1ccc(N2CC3CC(C2)c2cccc(=O)n2C3)c(NC(=O)c2cccnc2)c1` (centres undefined), the inhibition was -6.03%.

For `Cc1ccc(N(C2C=CS(=O)(=O)C2)S(=O)(=O)c2ccc(Br)cc2)cc1` (centres undefined), the inhibition was 19.4%. For `CC1CN(c2ccc(/C=C(\C#N)c3nc4ccccc4[nH]3)o2)CC(C)O1` (centres undefined) the value was -14.4%; for `COc1ccc(NC(=O)CN2CCN(C)CC2)c(OC)c1`, 105% (active); for `O=C(NCc1nnc2n1CCN(C1CCSCC1)CC2)c1c(F)cccc1F`, 17.7%. The same measure for `CC(C)(C)n1nnnc1C(c1ccc(Cl)cc1)N1CCSCC1` (centres undefined): -19.9%.

With `CCOc1ccc(CN2CCN(Cc3ccc(OC)c(OCC)c3)CC2)cc1`, the inhibition is 9.84%.

Consider `O=C1c2ccccc2-c2ccc(-c3nc(-c4ccccc4)[nH]c3-c3ccccc3)cc21`, for which the inhibition is -1.27%. The same measure for `COc1cccc(CN2CCN(CCOCCO)CC2)c1OC`: -6.67%; for `O=C(CNCc1ccc(F)cc1)Nc1ccc(N2CCCC2)cc1`: 53.1% (active).

As for `CCOc1ccc(C(NC(=O)c2cc(OC)c(OC)c(OC)c2)c2cc(Cl)c3cccnc3c2O)cc1` (centres undefined), the inhibition is 17.1%. The same measure for `O=C(NCCc1ccc(F)cc1)c1ccc(Br)o1`: -9.44%.

For `CN1CCc2cc(CNC(=O)CC3C(=O)NCCN3CCc3ccccc3)ccc21` (centres undefined), the inhibition was -15.3%. Consider `COc1ccc(CN2CCN(Cc3ccccc3C(F)(F)F)CC2)cc1OC`, for which the inhibition is 75.6% (active).

As for `CCCCCc1ccc(-c2ccc(C(=O)Oc3ccc(-c4ccccc4)cc3)cc2)nc1`, the inhibition is 3.19%. In the case of `CCOC(=O)CSc1nc2ccc(Cl)cc2n2cnnc12`, the inhibition was -5.55%. For `COc1ccccc1C(=O)N1CCN=C1SCc1cccnc1` the value was -16.8%. For `COc1ccc(NC(=O)C2CC(=O)N(c3ccc(Oc4ccccc4)cc3)C2)cc1` (centres undefined) the value was 12.4%; for `COc1cc(CN2CCN(C3CCCC3)C(CCO)C2)cc(OC)c1OC` (centres undefined), -4.18%; for `c1ccc(CN2CCC(Nc3nc(NCc4ccc5c(c4)OCO5)nc4c3ncn4C3CCCCC3)CC2)cc1`, 16.3%. For `Cc1cc2nc(N3CCCN(Cc4cccnc4)CC3)nc(C)c2cc1C` the value was 6.51%.

For `CCOc1ccccc1Nc1nnc(Cc2ccc(OC)cc2)c(=O)[nH]1`, the inhibition was 24.2%.

For `COC(=O)c1ccccc1NS(=O)(=O)c1ccc2[nH]c(=O)ccc2c1`, the inhibition is 6.38%.

For `Cc1nn(-c2ccccn2)c2c1C(=O)/C(=C\Nc1cccc([N+](=O)[O-])c1)CC2`, the inhibition is -6.22%. The same measure for `CCN(Cc1ccccc1)Cc1ccc([N+](=O)[O-])cc1`: 60% (active); for `COC(=O)c1sc2ccccc2c1NC(=O)c1ccc2c(c1)OCCO2`: 4.39%; for `c1ccc(OCCCCn2nnc(-c3ccncc3)n2)cc1`: 10.3%. Turning to `COc1ccccc1CN1CC(C)OC(C)C1` (centres undefined), the inhibition was 82.9% (active). For `COc1cc(OC)c(OC)cc1CN1CCN(c2ccccc2F)CC1` the value was 24.1%; for `O=c1nc(/C=C/c2cc(Cl)cc(Cl)c2OCc2ccccc2F)cc(C(F)(F)F)[nH]1`, -1.22%. As for `Cc1ccccc1OCc1nnc(SCC(=O)NC(C)(C)C)n1C`, the inhibition is 11.7%. The same measure for `CN1C(=O)c2ccc(NC(=O)c3c(F)cccc3F)cc2C1=O`: 4.14%; for `Cc1ccc(OCCCCNCCN2CCOCC2)c(Br)c1`: 65.7% (active).

`Oc1ccc(/C=N/Nc2ccccc2Cl)c(O)c1O`: the inhibition is 56.2% (active). In the case of `CC1(C)CC(=O)C2=C(C1)Nc1ccccc1N(C(=O)Cc1ccccc1)C2c1ccc(-c2ccc([N+](=O)[O-])cc2)o1` (centres undefined), the inhibition is 65.2% (active).

For `Cc1ccc2nc3sc(C(=O)Nc4c[nH]c(=O)[nH]c4=O)c(N)c3cc2c1`, the inhibition is 0.86%.

Take `CCc1ccccc1NC(=O)c1ccc(F)c(S(=O)(=O)NCc2ccc3c(c2)OCO3)c1`: the inhibition is 10.2%. The same measure for `O=C(c1ccc(NC(=S)NCc2ccc(F)cc2)cc1)N1CCCC1`: 22.4%; for `COc1cc(CN2CCN(Cc3ccccc3Br)CC2)cc(OC)c1`: 89.3% (active). `O=C(O)C1CSC(c2cccc(I)c2)N1` (centres undefined): the inhibition is 10%. For `COc1ccc(OC)c(CN2CCc3nnc(C4CCCO4)n3CC2)c1` (centres undefined) the value was 0.68%; for `COc1cc(CN2CCN(Cc3ccc(C)cc3)CC2)c([N+](=O)[O-])cc1OC`, 80.6% (active). Consider `Cc1ccc(OCC(=O)N/N=C/c2cc(C)ccc2O)cc1`, for which the inhibition is 15.3%. For `CCOC(=O)C1=C(C)N=C2SCC(=O)N2C1c1cc(OC)c(OC)c(OC)c1` (centres undefined) the value was 15.1%; for `CCCS(=O)(=O)N1CCN(Cc2ccccc2Br)CC1`, 58.2% (active); for `CCOC(=O)c1cc2cccnc2nc1C`, 12.4%. For `CCC(C)c1ccccc1NC(=O)C(C)Cl` (centres undefined) the value was -5.29%; for `Cc1ccccc1-n1c(=S)sc2c(=O)n(-c3ccccc3)c(SCc3cc(=O)n4cc(Cl)ccc4n3)nc21`, -24.2%. For `O=C(/C=C/c1ccc([N+](=O)[O-])cc1)NCCSC1CCCCC1` the value was 27.9%; for `Cc1cccc(CN2CCN(C3CCCCC3)CC2)c1`, 33.7%. As for `COc1cccc(CN2CCN(Cc3ccc(SC)cc3)CC2)c1OC`, the inhibition was 41%. The same measure for `O=C(N/N=C/c1cc(Br)ccc1O)c1cc(Br)ccc1O`: 8.32%. The same measure for `COc1ccccc1C(=O)N/N=C/c1ccc(O)cc1O`: 23.2%; for `CCCCC(=O)NC(c1ccco1)c1ccc2cccnc2c1O` (centres undefined): 33%. With `COc1ccc(N(C(=O)Cc2nc(N)n[nH]2)C2(C(=O)Nc3ccccc3)CCCCC2)cc1`, the inhibition was -1.47%.

Turning to `O=C1c2ccccc2C(O)N1Cc1ccccc1Cl` (centres undefined), the inhibition was 79.6% (active). The same measure for `Cc1nnc(NC(=O)CSc2nc(C3CCCCC3)nc3ccccc23)s1`: -12.8%; for `CCC1(CC)Cc2ccccc2C(c2c(C)[nH]n(-c3ccccc3)c2=O)=N1`: 23.6%; for `CC(Nc1ccc(-c2cccc(C=O)c2)cn1)c1ccc(F)cc1` (centres undefined): 7.6%.

`CC1=C(C#N)C(=O)NC(=O)/C1=C\c1ccc(-c2ccc(Cl)c(C(=O)O)c2)o1`: the inhibition was 77.7% (active). Regarding `O=C(N/C(=C\c1ccccc1F)C(=O)N1CCCCC1)c1ccc([N+](=O)[O-])cc1`, the inhibition is 17.1%. For `CN(CCC(=O)O)Cc1cccc(Cl)c1` the value was 69.7% (active). As to `Cc1sc(NC(=O)c2ccco2)c(C(c2ccccn2)N2CCN(C)CC2)c1C` (centres undefined), the inhibition was 12.4%. The same measure for `COC(=O)c1c(OC2CCCC2)cc(=O)n2c1CCN(Cc1cccnc1)CC2`: 2.84%; for `COc1cc(N2CCOCC2)ccc1Nc1cc(Nc2ccccc2C(N)=O)ccn1`: 21.1%. The same measure for `O=C(CSc1nc(Nc2ccc(F)cc2)c2ccccc2n1)c1ccc(Cl)cc1`: 10.1%; for `COC(=O)CSc1nc(C2CC2)nc2ccccc12`: 72.1% (active). For `c1ccc(Nc2cc(NCc3ccc4c(c3)OCO4)ncn2)cc1` the value was -2.56%.

`Cc1cc(C)c(NC(=O)CNC(C)(C)C)c(C)c1`: the inhibition was -3.53%.

For the compound `COc1ccc(OC)c(CN2CCC3(CCC(CNC(C)=O)O3)CC2)c1` (centres undefined), the inhibition is -3.91%. The same measure for `CCOc1ccc(CN2CCN(C(=O)c3cccc(Cl)c3)CC2)cc1`: 58.5% (active). The same measure for `COC(=O)c1c(OCCCN(C)C)cc(=O)n2c1CCN(C(=O)c1ccc(F)cc1)CC2`: -2.23%; for `CN(C)CCCN(CCCN(C)C)Cc1ccc([N+](=O)[O-])cc1`: 37.3%; for `c1ccc(-c2ccccc2OCCCCNCCN2CCOCC2)cc1`: 11.5%.

In the case of `CCOC(=O)c1c(NC(=O)CSc2nnc(CNC(=O)c3cccc(OC)c3)n2C)sc2c1CCCCC2`, the inhibition is -18.6%. Regarding `C=C(C)CN(CC)C(=O)C1CCN(Cc2cc(OC)ccc2OC)CC1`, the inhibition is 33.5%.
